The nature of assay [1]: Cell Viability - SK-N-SH (AID 435; calls by dose curve; also: potency is read from the fitted curve at half-maximal effect). The settings on record: SK-N-SH neuroblastoma cell viability qHTS. In outline:
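Human neuroblastoma line, 40 h exposure at 37 °C, ATP quantified via luciferase luminescence; DMSO and 100 uM tamoxifen define 0 and 100% inhibition for AC50 fitting.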
(In general: Quantitative high-throughput screening tests each substance at several concentrations.)

Assay [2] is described as follows: Cell Viability - N2a (AID 540). Also: nearly all actives have a fitted effect of over 45% in size. Also: potency is read from the fitted curve at half-maximal effect.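 As to activity change, negative = cytotoxicity: plate controls were DMSO alone for no effect and tamoxifen control for full effect.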 The settings on record: N2a mouse neuroblastoma cell viability; activity change, negative = cytotoxicity: at 92.2 µM (top of the series). The essentials: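 N2a mouse neuroblastoma, 1500 cells/well, 5 hr settle; compound 40 hr, 37 °C; CellTiter-Glo 20 min RT; luminescence; Hill-fit AC50.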
The nature of assay [3]: Cell Viability - H-4-II-E (AID 543). Also: nearly all actives have a fitted effect of over 35% in size. Also: potency is read from the fitted curve at half-maximal effect. In outline:
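qHTS, rat hepatoma H-4-II-E, 1500 cells/well; 40 hr compound exposure, 37 °C; CellTiter-Glo ATP luminescence after 20 min RT; AC50 by standard Hill fit.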

Assay [4] can be described thus: Cell Viability - Renal Proximal Tubule (AID 545). Also: nearly all actives have a fitted effect of over 40% in size. Also: potency is read from the fitted curve at half-maximal effect.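 As to activity change, negative = cytotoxicity: 0% = DMSO only and -100% = 100 µM tamoxifen.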 The following applies: renal proximal tubule cells viability, primary cells of rat origin; activity change, negative = cytotoxicity: at 91.7 µM (top of the series). In outline: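 In this qHTS format, normal rat kidney-derived proximal tubule cells in complete culture medium receive compound titrations, then sit 40 hours at 37 °C before luciferase-based ATP quantitation; potency is reported as AC50 from concentration-response curves.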

A short description of assay [5]: Cell Viability - LYMP2-001 (AID 921).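 Also: cells exposed to compound for 24 h at 37 °C; nearly all actives have a fitted effect of over 70% in size.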 Also: potency is read from the fitted curve at half-maximal effect. The essentials: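 A lymphoblastoid cell line of human origin was treated with library compounds across a concentration series for 24 hours, and viable cell number was estimated from ATP-driven luciferase light output. Hill modeling gave AC50.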
The nature of assay [6]: MultiTox-Fluor Cytotoxicity Assay - LYMP1-002 - Dead Cells (AID 960). Also: nearly all actives have a fitted effect of over 60% in size. Also: potency is read from the fitted curve at half-maximal effect. The essentials: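 Readout: fluorescence at 485/520 from cell-impermeant bis-AAF-R110 cleaved by proteases leaking from damaged cells. LYMP1-002 lymphoblastoid line, 16 hr compound treatment at 37 C, concentration-response in qHTS format; Hill-equation AC50 values.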
Assay [7] can be described thus: Cell Viability - LYMP1-003 - Assay at 40 hr (AID 964). Also: nearly all actives have a fitted effect of over 60% in size. Also: potency is read from the fitted curve at half-maximal effect. In outline: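 LYMP1-003 lymphoblastoid cells, 2500/well; 5 hr preincubation, 40 hr compound exposure, 37 C; CellTiter-Glo 30 min RT; luminescence; Hill-fit AC50. Positive control tetraoctylammonium bromide.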
Assay [8] can be described thus: Cell Viability - LYMP2-004 (AID 966).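 Also: cells exposed to compound for 24 h; nearly all actives have a fitted effect of over 65% in size.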 Also: potency is read from the fitted curve at half-maximal effect.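 As to activity change, negative = cytotoxicity: plate controls were DMSO only for no effect and tetraoctylammonium bromide control for full effect.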 The essentials: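 Luminescent ATP read-out (CellTiter-Glo, 30 min RT) after 24 hr compound exposure at 37 C; 2500 lymphoblastoid cells/well, complete medium. Decrease in ATP = cytotoxicity; AC50 from standard Hill model.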
Assay [9] in a line: Cell Viability - LYMP2-009 (AID 968).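 Also: cells exposed to compound for 24 h at 37 °C; nearly all actives have a fitted effect of over 55% in size.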 Also: potency is read from the fitted curve at half-maximal effect.
Assay [10] is described as follows: Cell Viability - LYMP2-015 (AID 971).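 Also: cells exposed to compound for 24 h; nearly all actives have a fitted effect of over 55% in size.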 Also: potency is read from the fitted curve at half-maximal effect. In outline: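 qHTS cytotoxicity: 2500 cells/well, 5 hr 37 C, compound 24 hr 37 C, CellTiter-Glo 30 min RT, luminescence. Loss of ATP = toxicity; AC50 via standard Hill fit.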
Assay [11] in a line: Cell Viability - LYMP2-017 (AID 972).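 Also: cells exposed to compound for 24 hours at 37 °C; nearly all actives have a fitted effect of over 55% in size.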 Also: potency is read from the fitted curve at half-maximal effect. As to activity change, negative = cytotoxicity: % is scaled to controls: 0 for no effect and ±100 for the full control effect. In outline:
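Luminescent ATP read-out (CellTiter-Glo, 30 min RT) reports viable cell number. Cells: human lymphoblastoid line, 2500 per well, 5 hr preincubation, 24 hr compound exposure at 37 C. AC50 is derived from qHTS concentration-response data using the standard Hill model.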

Assay [12] in a line: Cell Viability - LYMP2-019 (AID 973).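 Also: cells exposed to compound for 24 h at 37 °C; nearly all actives have a fitted effect of over 55% in size.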 Also: potency is read from the fitted curve at half-maximal effect.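 As to activity change, negative = cytotoxicity: 0% = DMSO alone and full effect = 92 µM tetraoctylammonium bromide.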 In outline:
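qHTS, 1536-well; 2500 cells/well; 5 hr pre-incubation, 24 hr compound exposure, 37 C; CellTiter-Glo added, 30 min RT; luminescence read; AC50 via standard Hill equation.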

Assay [13] is described as follows: Cell Viability - LYMP2-010 (AID 981). Also: potency is read from the fitted curve at half-maximal effect. In outline: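 qHTS cytotoxicity, 1536-well: 2500 cells/well, 5 hr settle, 24 hr compound at 37 C, CellTiter-Glo 30 min RT, luminescence read. Decrease in ATP = toxicity; AC50 via standard Hill equation. Positive control tetraoctylammonium bromide.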
A short description of assay [14]: qHTS assay for small molecule disruptors of the mitochondrial membrane potential - 5 hr assay (AID 651755; calls by dose curve; also: % is scaled to controls: 0 for no effect and ±100 for the full control effect; nearly all actives have a fitted effect of over 40% in size). The essentials: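 Seed HepG2 overnight, add compound, incubate 5 hr at 37C and 5% CO2, stain 30 min with Mito-MPS, then measure monomer (490/535 nm) and aggregate (540/590 nm) fluorescence.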
A short description of assay [15]: MultiTox-Fluor Cytotoxicity Assay - LYMP1-001 - Live Cells (AID 947).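 Also: 0% = DMSO only and full inhibition = tetraoctylammonium bromide control.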
Assay [16] in a line: qHTS assay for small molecule agonists of retinoid X receptor alpha signaling (AID 588544; calls by dose curve). The following applies: HEK293T RXRa-UAS-bla, beta-lactamase reporter, 18 h; 530 nm emission.
Assay [17] concerns the target Retinoic acid receptor RXR-alpha (Homo sapiens) (UniProt P19793). Described as above.
For assay [18], the target named is Thyroid hormone receptor beta (Homo sapiens) (UniProt P10828). The experiment in a line: qHTS assay for small molecule antagonists of thyroid hormone receptor beta signaling (AID 588547; active = well fitted inhibition curve with a large enough effect in the signal ratio, with a control signal flat, not every such curve was filed as active; the % refers to the signal ratio;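 also: cells stimulated with 0.4 nM T3 agonist during compound exposure; % is scaled to controls: 0 for no effect and ±100 for the full control effect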). The settings on record: TR-UAS-bla HEK293, beta-lactamase ratio, antagonist mode, 18 h. The essentials:
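TR-UAS-bla GripTite HEK293 cells in 2% charcoal/dextran FBS medium were preincubated 4 h at 37 C, given compound (0.59 nM to 92 uM) plus 0.4 nM T3 (final) for 18 h, then CCF4 for 2 h at RT; Hill fit gave IC50.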

Assay [19] is described as follows: qHTS assay for small molecule agonists of the antioxidant response element (ARE) signaling pathway measured by Nrf2-dependant transcriptional activity (AID 720636; active = well fitted curve in the direction sought with a large enough effect in the repeat runs; an effect the other way counts as inactive or inconclusive;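 also: HepG2 cells with an ARE-driven luciferase reporter; % of control where 0% means no effect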). In outline: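 Nrf2-dependent transcription is measured in ARE-luc HepG2 cells: compound is applied for 16 hr at 37 C after a 6 hr attachment period, and luciferase activity is quantified by luminescence using ONE-Glo.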

Assay [20] concerns the target Nuclear receptor subfamily 1 group I member 2 (Rattus norvegicus) (UniProt Q9R1A7). In words: qHTS assay for small molecule activators of the rat pregnane X receptor (rPXR) signaling pathway (AID 651751; call rule not given here; also: 0% is about no effect). The following applies: rPXR reporter cells, luciferase (One-Glo), 24 h.

Several values for one entry are separate records, joined by “and”; a condition that tells them apart may be missing. Identical values can stand only once. Records with an inconclusive call do not appear. Activity calls are given as the source filed them. Unless noted, calls follow the shape of the dose curve; as a rule, active = well fitted curve in the direction sought with a large enough effect; inconclusive = small, poorly fitted or top-dose-only effect, or another doubt; inactive = no such curve, though single readings can be large; an effect the other way counts as inactive or inconclusive.

Sequence of Nuclear receptor subfamily 1 group I member 2 (Rattus norvegicus) (Q9R1A7 whole entry, looked up): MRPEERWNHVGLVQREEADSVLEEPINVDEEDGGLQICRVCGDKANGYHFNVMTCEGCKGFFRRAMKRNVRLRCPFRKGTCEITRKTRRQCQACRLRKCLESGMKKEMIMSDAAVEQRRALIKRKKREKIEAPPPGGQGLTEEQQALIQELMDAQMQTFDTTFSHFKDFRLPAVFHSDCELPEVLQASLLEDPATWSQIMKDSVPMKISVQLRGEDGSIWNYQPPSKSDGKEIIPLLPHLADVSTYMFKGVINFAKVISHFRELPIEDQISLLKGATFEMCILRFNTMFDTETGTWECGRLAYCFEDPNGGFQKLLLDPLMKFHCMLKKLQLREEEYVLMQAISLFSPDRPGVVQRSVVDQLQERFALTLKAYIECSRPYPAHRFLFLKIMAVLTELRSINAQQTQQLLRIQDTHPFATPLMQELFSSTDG
Sequence of Thyroid hormone receptor beta (Homo sapiens) (P10828 whole entry, looked up): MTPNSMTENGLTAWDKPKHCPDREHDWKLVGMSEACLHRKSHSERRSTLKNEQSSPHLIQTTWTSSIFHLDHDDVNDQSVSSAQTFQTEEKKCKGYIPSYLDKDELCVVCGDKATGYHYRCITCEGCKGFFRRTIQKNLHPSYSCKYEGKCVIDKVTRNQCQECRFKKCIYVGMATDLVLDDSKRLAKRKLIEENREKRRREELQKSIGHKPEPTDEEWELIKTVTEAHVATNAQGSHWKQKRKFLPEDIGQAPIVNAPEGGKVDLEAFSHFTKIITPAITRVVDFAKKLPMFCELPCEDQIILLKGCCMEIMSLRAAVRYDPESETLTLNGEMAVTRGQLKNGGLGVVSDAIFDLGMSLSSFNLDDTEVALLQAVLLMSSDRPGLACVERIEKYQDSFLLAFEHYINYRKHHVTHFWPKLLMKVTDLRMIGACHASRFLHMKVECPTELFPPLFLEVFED
Sequence of Retinoic acid receptor RXR-alpha (Homo sapiens) (P19793 whole entry, looked up): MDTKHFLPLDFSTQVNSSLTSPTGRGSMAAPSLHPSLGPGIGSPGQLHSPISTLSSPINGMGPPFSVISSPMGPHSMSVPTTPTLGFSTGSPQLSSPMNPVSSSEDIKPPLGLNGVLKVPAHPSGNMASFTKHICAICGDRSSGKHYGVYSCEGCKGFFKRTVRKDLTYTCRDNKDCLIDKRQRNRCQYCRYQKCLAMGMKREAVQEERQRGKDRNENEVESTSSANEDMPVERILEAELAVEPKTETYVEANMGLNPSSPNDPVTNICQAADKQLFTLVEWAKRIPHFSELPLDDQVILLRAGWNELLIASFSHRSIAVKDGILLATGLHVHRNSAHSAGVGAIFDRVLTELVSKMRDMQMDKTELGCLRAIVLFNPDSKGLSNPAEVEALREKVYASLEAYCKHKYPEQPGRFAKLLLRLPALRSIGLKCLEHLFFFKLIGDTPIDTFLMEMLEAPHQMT

As to `CC1=C(/C=C/C(C)=C/C=C/C(C)=C/C=O)C(C)(C)CCC1`, the Potency was 42.3 µM (active) in [1]; 31.6 µM (active) in [2]; 25.1 µM (active) in [3]; 15.8 µM (active) in assay [4]; 39.8 µM (active) in assay [5]; 31.6 µM (active) in [6]. The Potency in assay [7] was 50.1 µM (active); in [8], 39.8 µM (active); in [9], 39.8 µM (active); in assay [10], 39.8 µM (active); in [11], 39.8 µM (active); in assay [12], 50.1 µM (active). The Potency in assay [13] is 31.6 µM (active). Moreover, the Potency entry in [14] is “inactive”.
Regarding `C/C=C1/C(=O)C[C@H]2[C@@H]3CCC4=CC(=O)CC[C@]4(C)[C@H]3CC[C@]12C`, the Potency in [5] was 50.1 µM (active); in assay [6], 31.6 µM (active); in assay [7], 39.8 µM (active); in assay [11], 50.1 µM (active); in [13], 39.8 µM (active). Also, the Potency entry in assay [8] and in assay [14] was “inactive” throughout.
Turning to `CC(=O)CC(=O)Nc1ccccc1`, in assay [1], the Potency is > 92 µM (inactive). Besides, the activity change, negative = cytotoxicity in [2] was -10.9% (inactive). For the same molecule, the Potency result in assay [3], in [4], in assay [5], in assay [15], in assay [6] and in [7] was “inactive” throughout. The Potency result in assay [8], in assay [9], in assay [10], in assay [11], in assay [12] and in assay [17] was “inactive” in each case. Besides, the Potency entry in assay [14] and in assay [19] was “inactive” throughout. Besides, the max response in assay [16] was 6.79% and 6.65%; in assay [20], 8.9% (inactive) and 1.01% (inactive). The activity change % (negative = inhibition) in [18] is 8.7% (inactive) and 11% (inactive).
Consider `C=C1CC[C@H](O)C/C1=C/C=C1\CCC[C@]2(C)[C@@H]([C@H](C)CCCC(C)C)CC[C@@H]12`, for which the Potency in assay [1] is 47.1 µM (active); in [2] it was 31.6 µM (active); in [3], 39.8 µM (active); in assay [5], 39.8 µM (active); in [6], 31.6 µM (active); in [7] it was 39.8 µM (active). Besides, the Potency in [8] is 39.8 µM (active); in [9], 50.1 µM (active); in [10], 39.8 µM (active); in assay [11] it was 50.1 µM (active); in assay [12], 39.8 µM (active); in [13], 39.8 µM (active). Also, the activity change, negative = cytotoxicity in [4] was -97.9% (active). For the same molecule, the Potency result in [14] is “inactive”. For the same molecule, the max response in [20] is 7.46% (inactive).
Consider `c1ccc2c(c1)ccc1ccccc12`, for which the Potency in assay [1] is > 92 µM (inactive). For the same molecule, the activity change, negative = cytotoxicity in assay [2] is -13.8% (inactive). Also, the Potency result in assay [3], in assay [4], in assay [5], in assay [15], in assay [6] and in [7] was “inactive” throughout. Moreover, the Potency entry in [8], in assay [9], in assay [10], in assay [11], in assay [12] and in [13] was “inactive” each time. Further, the Potency result in [17], in assay [14] and in assay [19] was “inactive” in each case. Further, the max response in [16] is -6.28%; in assay [20] it was -1.82% (inactive) and 1.55% (inactive). The activity change % (negative = inhibition) in assay [18] was 0.286% (inactive).
In the case of `Nc1cc(C(=O)O)c(O)c(S(=O)(=O)O)c1`, the Potency in assay [1] is > 92 µM (inactive). In addition, the activity change, negative = cytotoxicity in assay [2] was -4.5% (inactive). Further, the Potency result in [3], in [4], in assay [5], in assay [15], in assay [6] and in assay [7] was “inactive” throughout. The Potency entry in assay [8], in [9], in [10], in [11], in [12] and in assay [13] was “inactive” throughout. Further, the Potency entry in assay [17], in assay [14] and in [19] was “inactive” each time. The max response in [16] was 11.2%; in assay [20], 1.39% (inactive). Also, the activity change % (negative = inhibition) in [18] is -10.1% (inactive).
Consider `CCN(CC)c1ccc2c(C)cc(=O)oc2c1`, for which the Potency in [1] is > 92 µM (inactive). Besides, the activity change, negative = cytotoxicity in assay [2] was -15.7% (inactive). The Potency result in [5], in assay [15], in [7], in [8], in assay [9] and in assay [10] was “inactive” in each case. For the same molecule, the Potency result in assay [11], in assay [12], in [13] and in assay [19] was “inactive” in each case.

Source of the values: PubChem BioAssay (NCATS).
